Results as given in PubChem BioAssay AID1159580 (chemical genetic matrix, 2015).
Several values for one entry are separate records, joined by “and”; a condition that tells them apart may be missing. Equal entries are not always repeated. Hit rate of the full screen: of about 5,500 compounds, about 2,000 (36%) were called active. Inconclusive results (about 18%) are left out. Rule as the data show it: active = normalized growth mostly below about 0.91 (no sharp cut-off); inconclusive = no clear call, values can overlap the other calls; inactive = mostly above about 0.92. The list shows a part of the results.

Assay: chemical genetic growth profiling, strain panel (AID 1159580);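 also: tested at 20 µM; growth read once vehicle control cultures reached saturation at 30 °C; 1 = growth at the plate median or of vehicle wells; lower values mean less growth of the strain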
Conditions: S. cerevisiae deletion strains, growth OD

Measured: normalized growth

CC(C)CCCC(C)C1CCC2C3CC[C@H]4CCCC[C@]4(C)C3CC[C@]12C (some centres not stated)
inactive: locus YAL013W, strain DEP1, stronger effect = lower value 1.09 | locus YAL021C, strain ccr4, stronger effect = lower value 1 | locus YAL026C, strain drs2, stronger effect = lower value 1.02 | locus YAL030W, strain snc1, stronger effect = lower value 1.02 | locus YBL061C, strain skt5, stronger effect = lower value 1.02 | locus YBR009C, strain hhf1, stronger effect = lower value 1.03 | locus YBR021W, strain FUR4, stronger effect = lower value 1.04 | locus YBR023C, strain chs3, stronger effect = lower value 1.02 | locus YBR171W, strain sec66, stronger effect = lower value 1.02 | locus YBR229C, strain ROT2, stronger effect = lower value 0.963 | locus YBR231C, strain swc5, stronger effect = lower value 1.03 | locus YBR279W, strain paf1, stronger effect = lower value 1.02 | locus YCL011C, strain gbp2, stronger effect = lower value 1.02 | locus YCL016C, strain dcc1, stronger effect = lower value 1.02 | locus YCL029C, strain bik1, stronger effect = lower value 0.985 | locus YCL061C, strain MRC1, stronger effect = lower value 1.02 | locus YCL069W, strain vba3, stronger effect = lower value 1.01 | locus YCR088W, strain abp1, stronger effect = lower value 1.01 | locus YDL005C, strain med2, stronger effect = lower value 1.02 | locus YDL035C, strain GPR1, stronger effect = lower value 0.971 | locus YDL040C, strain nat1, stronger effect = lower value 1.01 | locus YDL074C, strain BRE1, stronger effect = lower value 0.959 | locus YDL101C, strain DUN1, stronger effect = lower value 0.952 | locus YDL134C, strain PPH21, stronger effect = lower value 0.985 | locus YDL185W, strain tfp1, stronger effect = lower value 0.966 | locus YDL192W, strain arf1, stronger effect = lower value 0.983 | locus YDR001C, strain nth1, stronger effect = lower value 1.01 | locus YDR069C, strain doa4, stronger effect = lower value 1.05 | locus YDR101C, strain arx1, stronger effect = lower value 0.99 | locus YDR137W, strain rgp1, stronger effect = lower value 1 | locus YDR150W, strain NUM1, stronger effect = lower value 0.965 | locus YDR159W, strain sac3, stronger effect = lower value 1.04 | locus YDR162C, strain NBP2, stronger effect = lower value 0.964 | locus YDR195W, strain ref2 1.03 | locus YDR297W, strain sur2, stronger effect = lower value 1.02 | locus YDR318W, strain mcm21, stronger effect = lower value 1 | locus YDR334W, strain swr1, stronger effect = lower value 1.01 | locus YDR335W, strain msn5, stronger effect = lower value 1.02 | locus YDR388W, stronger effect = lower value 0.987 | locus YDR392W, strain spt3, stronger effect = lower value 0.98 | locus YDR502C, strain sam2, stronger effect = lower value 0.978 | locus YEL003W, strain gim4, stronger effect = lower value 1.03 | locus YEL037C, strain rad23, stronger effect = lower value 1.01 | locus YEL061C, strain CIN8 (second series), stronger effect = lower value 1.01 | locus YEL061C, strain CIN8, stronger effect = lower value 0.994 | locus YER015W, strain faa2, stronger effect = lower value 1.02 | locus YER016W, strain bim1, stronger effect = lower value 1.02 | locus YER110C, stronger effect = lower value 0.988 | locus YER111C, strain swi4, stronger effect = lower value 1.03 | locus YER155C, strain BEM2 (second series), stronger effect = lower value 1.04 | locus YER155C, strain BEM2, stronger effect = lower value 0.998 | locus YER167W, strain BCK2, stronger effect = lower value 1.01 | locus YFR010W, strain ubp6, stronger effect = lower value 1.02 | locus YGL078C, strain dbp3, stronger effect = lower value 0.994 | locus YGL086W, strain mad1, stronger effect = lower value 1.01 | locus YGL167C, strain pmr1, stronger effect = lower value 1.01 | locus YGL173C, strain kem1, stronger effect = lower value 1.02 | locus YGL227W, strain vid30, stronger effect = lower value 1.03 | locus YGL240W, strain doc1, stronger effect = lower value 1.05 | locus YGL248W, strain PDE1, stronger effect = lower value 0.984 | locus YGL253W, strain hxk2, stronger effect = lower value 1 | locus YGR078C, strain PAC10, stronger effect = lower value 0.967 | locus YGR135W, strain pre9, stronger effect = lower value 0.965 | locus YGR229C, strain SMI1, stronger effect = lower value 0.979 | locus YGR252W, strain gcn5, stronger effect = lower value 1 | locus YHR013C, strain ard1, stronger effect = lower value 1.05 | locus YHR027C, strain rpn1, stronger effect = lower value 1.01 | locus YHR030C, strain SLT2, stronger effect = lower value 0.997 and 0.984 | locus YHR079C, strain IRE1 (second series), stronger effect = lower value 1 | locus YHR079C, strain IRE1, stronger effect = lower value 1 | locus YHR094C, strain hxt1, stronger effect = lower value 0.988 | locus YHR129C, strain ARP1, stronger effect = lower value 0.993 | locus YHR142W, strain chs7, stronger effect = lower value 0.982 | locus YHR200W, strain rpn10, stronger effect = lower value 0.978 | locus YIL066C, strain RNR3, stronger effect = lower value 0.974 | locus YIL073C, strain SPO22, stronger effect = lower value 1.08 | locus YIL125W, strain kgd1, stronger effect = lower value 0.991 | locus YIR030C, strain dcg1, stronger effect = lower value 0.987 | locus YJL092W, strain hpr5, stronger effect = lower value 1.01 | locus YJL095W, strain BCK1 (second series), stronger effect = lower value 1.01 | locus YJL095W, strain BCK1, stronger effect = lower value 0.976 and 0.988 | locus YJL115W, strain asf1, stronger effect = lower value 1.01 | locus YJL129C, strain trk1, stronger effect = lower value 1.01 | locus YJL134W, strain LCB3, stronger effect = lower value 0.991 | locus YJL154C, strain vps35, stronger effect = lower value 1 | locus YJL164C, strain tpk1, stronger effect = lower value 1.02 | locus YJL166W, strain qcr8, stronger effect = lower value 1.02 | locus YJL168C, strain set2, stronger effect = lower value 0.988 | locus YJL187C, strain SWE1 (second series), stronger effect = lower value 0.966 | locus YJL187C, strain SWE1, stronger effect = lower value 1.02 | locus YJR043C, strain POL32, stronger effect = lower value 1.05 | locus YJR066W, strain TOR1, stronger effect = lower value 0.931
